NPC1 promoter act: activates the NPC1 promoter; Huh7 NPC1 promoter luciferase reporter, 24 h; Potency, µM (highest dose often 9.22 µM), inactives show top-dose activation, usual class: activators; actives 2.4% (n = 320,000); also: % of control where 0% means no effect; nearly all actives have a fitted effect of over 60% in size
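Luminescence read-out of NPC1 promoter-driven luciferase in stably transfected Huh7 cells; compounds delivered in DMSO and left 24 h at 37C, 5% CO2, qHTS titration format.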
FLuc counter: firefly luciferase modulation, counter-screen for miR-21 project. P08659. purified FLuc, Km substrates, luminescence inhibition. AID 588342. Potency, µM (top dose mostly 57.5 µM), for the others: top-dose activity change, negative = inhibition, hits mostly inhibitors. actives 6.9% (n = 360,000);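 also: plate controls were vehicle for no effect and reference inhibitor for full effect; nearly all actives have a fitted effect of over 55% in size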
Target sequence (P08659 whole entry, looked up): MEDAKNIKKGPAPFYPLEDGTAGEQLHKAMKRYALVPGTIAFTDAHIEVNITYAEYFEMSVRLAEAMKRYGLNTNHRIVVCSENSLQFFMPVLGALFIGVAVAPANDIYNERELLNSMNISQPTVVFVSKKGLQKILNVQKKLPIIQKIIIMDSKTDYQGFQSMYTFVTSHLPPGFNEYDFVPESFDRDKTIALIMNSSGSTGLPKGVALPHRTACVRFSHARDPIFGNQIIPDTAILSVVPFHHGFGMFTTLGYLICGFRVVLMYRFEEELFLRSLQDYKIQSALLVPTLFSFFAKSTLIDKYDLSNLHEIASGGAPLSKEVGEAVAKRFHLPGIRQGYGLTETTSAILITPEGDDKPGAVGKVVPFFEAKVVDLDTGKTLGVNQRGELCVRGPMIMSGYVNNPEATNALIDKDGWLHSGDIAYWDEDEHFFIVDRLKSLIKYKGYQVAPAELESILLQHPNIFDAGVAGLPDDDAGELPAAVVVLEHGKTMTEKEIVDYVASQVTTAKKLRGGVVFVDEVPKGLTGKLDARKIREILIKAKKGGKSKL
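Purified P. pyralis luciferase, 10 nM final, with Km-level 10 uM D-luciferin and 10 uM ATP in 50 mM Tris acetate pH 7.5, 10 mM Mg acetate, 0.01% Tween-20, 0.05% BSA; 6-point qHTS titration about 60 µM downward; luminescence read.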
SMN2 splice up: increases expression of the SMN2 splice variant | HEK293 SMN2-luciferase splicing reporter, luminescence, 30-36 h | Potency, µM (doses to about 46.1 µM), for the others: at the highest dose activity change, positive = activation, actives largely listed as activators | actives 2.8% (n = 210,000); also: % of control where 0% means no effect; nearly all actives have a fitted effect of over 55% in size
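HEK293 cells carry an SMN2 minigene-luciferase reporter in which exon 7 inclusion puts luciferase in frame. Cells were seeded at 2000 cells/well, attached for 10-12 hours, then exposed to compounds for 30-36 hours at 37C before ONE-Glo luminescence.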
Rab9 promoter act: activates the Rab9 promoter | Potency, µM (series often up to 9.22 µM), without a hit: at the top dose activation, negative = inhibition, hits mostly activators | AID 485297 | Huh7 Rab9 promoter-luciferase reporter, luminescence, 24 h | actives 2.8% (n = 320,000); also: % of control where 0% means no effect; nearly all actives have a fitted effect of over 60% in size
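Huh7 cells stably carrying Rab9 promoter–luciferase reporter, plated 1500 cells/well, compound added after 2 h and incubated 24 h at 37 °C; luciferase luminescence then read after 10 min with detection reagent.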
ELG1 repair inh: ELG1-dependent DNA repair inhibition | HEK293T ELG1-luciferase reporter, luminescence, 16 h; DNA damage induced by 5-fluorouridine | Potency, µM (top dose mostly 46.1 µM), for the others: at the top dose activity change, negative = inhibition, actives largely listed as inhibitors | actives 2.3% (n = 330,000) | AID 504467; also: % is scaled to controls: 0 for no effect and ±100 for the full control effect; nearly all actives have a fitted effect of over 55% in size
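Cells (2,000 per well) received 5-fluorouridine plus test compound or DMSO and were incubated 16 hr at 37 °C, 5% CO2. Luciferase activity was read by luminescence 30 min after ONE-Glo addition; signal suppression marked inhibition of damage-induced ELG1 function.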
ELG1 genotoxic: genotoxicity induction in ELG1-luciferase HEK293T cells; actives 1.3% (n = 330,000); Potency, µM (doses to about 46 µM), for the others: at the top dose activity change, positive = activation, usual class: activators; HEK293T ELG1-luciferase reporter, luminescence, 16 h; AID 504466; also: % of control where 0% means no effect; nearly all actives have a fitted effect of over 60% in size
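ELG1-luciferase HEK293T cells, 2,000/well; compound pinned in; 16 hr, 37 °C, 5% CO2; ONE-Glo, 30 min RT; luminescence on CCD imager.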
* marks the source's active call; other numbers are inactive results; ? = inconclusive; · = no result shown; [ ] = dose if it differs, or a comment. Most compounds without a hit are left out; they make up all but 9.2% or so of the library. Calls follow the shape of the dose curve; as a rule, active = well fitted curve in the direction sought with a large enough effect; inconclusive = small, poorly fitted or top-dose-only effect, or another doubt; inactive = no such curve, though single readings can be large; an effect the other way counts as inactive or inconclusive. Potency is read from the fitted curve at half-maximal effect.

SMILES | NPC1 promoter act | FLuc counter | SMN2 splice up | Rab9 promoter act | ELG1 repair inh | ELG1 genotoxic
CCn1c(COc2ccc(C)cc2)nc2ccccc21 | ? | 8.5µM* | · | 2.8µM* | ? | 13%
CN(C)c1ccc(C2NC(=O)c3ccccc3N2)cc1 (configuration not stated) | 11% | 9.5µM* | · | 17% | ? | ?
CC(=O)NCCC1CCCCN1C(=O)c1cc(COc2cc(C)ccc2C)on1 (configuration not stated) | 3.5µM* | 17µM* | · | 2.2µM* | ? | 16µM*
CCc1c(C)nc(SCC(=O)c2cccs2)c(C#N)c1C | 3.2µM* | 2.7µM* | 16µM* | ? | ? | 9.2µM*
O=C(Nc1cccc(C(=O)N2CCN(Cc3ccccc3)CC2)c1)c1ccccc1 | -1% | -19% | -15% | 4% | 21µM* | -13%
CC1CC(=O)N(CC(=O)Nc2ccc(F)cc2F)c2ccccc2S1(=O)=O (configuration not stated) | 1% | 1% | · | 1% | 24% | 2%
O=C(COc1ccc(Br)cc1)c1ccc2c(c1)CCCC2 | 16% | ? | -8% | 12% | 16% | 5%
Oc1ccccc1C1=NN(c2ccccc2)C(c2ccc(F)cc2)C1 (configuration not stated) | 1% | -4% | · | 2% | -13% | -5%
O=C(CN1C(=O)c2cccc3cccc(c23)C1=O)N1CCN(Cc2ccc3c(c2)OCO3)CC1 | 6% | 0% | -16% | -12% | ? | -42%
CCCCNc1nc(Nc2ccc(C)c(Cl)c2)c2cnn(C)c2n1 | -3% | 0% | · | -5% | 18µM* | -5%
O=C(O)[C@@H]1CCCN1Cc1cc2ccccc2c2ccccc12 | · | · | -11%[9.22 µM] | · | · | ·
Cc1ccc(OCC(=O)Nc2ccc3c(c2)OCO3)cc1C | 5% | 24µM* | · | 16% | 22% | 8%
COc1ccc2c(C)nc(Nc3nc(C)c(C)c(=O)[nH]3)nc2c1 | ? | 9.5µM* | 3% | ? | ? | ?
O=S(=O)(c1cccs1)N1CCN(CCOc2ccc(Cl)cc2)CC1 | -10% | · | · | -18% | -18% | -1%
CCCCOC(=O)c1ccc(NC(=O)C2CCCO2)cc1 (configuration not stated) | 28% | ? | 8% | ? | ? | 15%
C#CCOCCOCCOCCNc1nc(N2CCN(C(=O)CCCCCCCCCCNC(=O)[C@H](CCCCN)n3cc(C[C@@H](C)CC)nn3)CC2)nc(N2CCN(C(=O)CCCCCCCCCCNC(=O)[C@@H]([C@H](C)O)n3cc(C)nn3)CC2)n1 | -6% | 3% | · | 4% | ? | -6%
CCc1ccc2oc(C(=O)NCc3ccc(S(N)(=O)=O)cc3)c(C)c2c1 | 14% | 4% | -7% | 21% | 11% | ?
Oc1oc(-c2ccccc2Br)nc1C=Nc1ccc(Br)cn1 | 1% | -18% | -11% | 3% | 2% | 6%
COc1nc(-c2ccc(C)cc2)ccc1-c1noc(-c2ccccc2Br)n1 | · | ? | 1% | · | · | ·
CC(C)(C)c1ccc(-c2noc(CCC(=O)N3CCOCC3)n2)cc1 | ? | 2.4µM* | ? | 1.8µM* | ? | ?
CCCCOc1ccc(-c2cnc3ccccc3n2)cc1 | 0.4µM* | 0.43µM* | 1.4µM* | 0.45µM* | ? | ?
CC(NC(=O)c1ccc(Cl)cc1)c1nnc(SCC(=O)NC2=NCCS2)n1C (configuration not stated) | -4% | 5% | · | 0% | 5% | 3%
O=C(O)c1ccc(N/N=C/c2cn(Cc3ccc(F)cc3)c3ccccc23)cc1 | 2µM* | 8.5µM* | · | 2.8µM* | ? | 12µM*
O=[N+]([O-])c1cccc(/C=N/Nc2nc(NCc3ccccc3)nc(N3CCOCC3)n2)c1 | -1% | -1% | 12% | 1% | 7% | 13%
c1ccc(NCc2nc(-c3ccccc3)no2)cc1 | ? | 17µM* | ? | ? | ? | 23µM*
SMILES | NPC1 promoter act | FLuc counter | SMN2 splice up | Rab9 promoter act | ELG1 repair inh | ELG1 genotoxic
CSc1ccc(-c2nnn(Cc3ccc(C)cc3)n2)cc1 | ? | 11µM* | 18% | ? | ? | ?
Cc1cccc(C(=O)Oc2ccc(/C=N/O)cc2)c1 | 26% | 7.6µM* | 1% | 15% | ? | ?
COc1ccc(-c2cc(C(=O)N3CCN(c4ncccn4)CC3)c3ccccc3n2)c(OC)c1 | -1% | ? | -5% | -6% | 9.2µM* | -6%
COc1cc2c(=O)n(CCC(=O)NCC3CCCO3)c(=O)n(CC(=O)Nc3c(C)cccc3C)c2cc1OC (configuration not stated) | · | 1% | -4% | · | · | ·
O=C(NCCCSc1ccccc1)c1cc(Cl)ccc1O | -3% | 11µM* | · | -10% | 3% | ?
Cc1cc(F)ccc1NC(=O)CCS(=O)(=O)c1cc2c3c(c1)CCN3C(=O)CC2 | · | 3% | · | · | · | ·
CCN(CC)c1ccc(/C=N/NC(=S)NC)c(O)c1 | 19% | ? | · | 2% | ? | 14%
Cc1ccc(C(=O)CCC(=O)O)cc1 | 4% | 3% | -3% | 0% | 0% | -2%
CCOc1ccc(OCc2cccc(C(=O)N3CCCC3)c2)cc1 | 0.35µM* | 3µM* | 2.8µM* | 0.45µM* | ? | 0.65µM*
O=C(CN1C(=O)NC2(CCCCCC2)C1=O)NCCc1ccccc1 | 6% | · | · | 11% | 14% | 6%
CCNc1nc(NCC)n2c(SCC(=O)Nc3cc(OC)ccc3OC)nnc2n1 | 9% | 6% | · | 9% | -4% | -1%
COc1ccc(C(=O)Nc2ccc3c4c(cccc24)CC3)cc1 | ? | 15µM* | 0% | ? | ? | 12%
COc1ccc(OCc2cc(C(=O)NC(C)c3cnn(C)c3)no2)c(Cl)c1 (configuration not stated) | ? | 13µM* | · | ? | ? | ?
CCCNC(=O)C1CC(=O)N(c2ccc(OCc3ccc(Cl)cc3)cc2)C1 (configuration not stated) | 1.4µM* | 2.1µM* | · | 4µM* | ? | 1.8µM*
CCc1nc2oc3cc(OC)ccc3c(=O)c2c(=O)n1Cc1ccccc1 | 1% | 5% | -27% | 10% | -15% | 5%
O=C(Nc1ccc2oc(-c3ccc4ccccc4c3)nc2c1)c1ccc2c(c1)OCCO2 | ? | -1% | -35% | ? | ? | 7%
Nc1cc(=O)[nH]c(SCC(=O)Nc2cc(S(=O)(=O)N3CCCCC3)ccc2Cl)n1 | -4% | ? | · | -10% | 1% | 2%
CN=C1S/C(=C\c2ccc(O)c(Br)c2)C(=O)N1C | -12% | 15µM* | · | -5%[1.84 µM] | ? | 17%
CN(C)c1ccc(C(=O)c2ccccc2)cc1 | ? | 11µM* | 29% | 3.2µM* | ? | 17%
Cc1ccc(C(=O)NC2CCC(C)CC2)s1 (configuration not stated) | 0.89µM* | ? | · | 0.4µM* | ? | ?
COc1ccc(CNC(=O)C2=CC(c3ccc(C)cc3)=NS(=O)(=O)N2C)cc1 | 1% | ? | · | 11% | 20% | 2%
